Screens deposited in PubChem BioAssay by Sanford-Burnham Center for Chemical Genomics.
CF NFkB inh = inhibitors of PAF-induced NF-kB signaling, primary screen, cell-based, GFP fluorescence, uHTS; KKLEB NF-kB-GFP reporter, GFP fluorescence overnight; inhibition, % at 5 µM; 360,000 tested, 0.86% active; AID 588850, 2011;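 active = at least 50% inhibition at 5 µM, scaled per plate between neutral and stimulator controls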;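 also: PAF is a Pseudomonas aeruginosa culture filtrate used as stimulus; plate controls were PAF-stimulated DMSO wells for no effect and unstimulated DMSO wells for full effect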
PPC-1+TRAIL kill = compounds killing PPC-1 cancer cells with TRAIL present, primary screen, TRAIL potentiator project, ATPLite luminescence, uHTS. PPC-1 cells + TRAIL, ATPLite viability luminescence. cell killing (% activity), % at 4 µM or 5 µM. 220,000 tested, 0.41% active. AID 1443, 2008;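 active = cell killing above 50% in the first pass at 4 µM, then a duplicate retest at 5 µM averaging 50% or more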;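 also: plate controls were cells with TRAIL plus DMSO for no effect and medium-only wells lacking cells for full effect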
hiPSC survival = enhancers of single-cell hiPSC survival, primary screen, ATPlite luminescence; survival enhancement, % at 20 µM; 360,000 tested, 0.044% active; AID 602274, 2012; 100% = ROCK inhibitor wells, 0% = DMSO; in the data active = survival enhancement above about 18%;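 also: cells exposed to compounds for 16 hours before the ATP read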
C8 TRAIL sens = viability loss with TRAIL in NB7+C8 cells, primary screen, TRAIL sensitizer project, cell-based, ATPlite luminescence | inhibition (viability loss, TRAIL sensitization), % at 10 µM | 360,000 tested, 1% active;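 active = compounds causing at least 50% loss of cell viability in the single-dose screen, relative to plate controls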
KKLEB tox = cytotoxicity in KKLEB CF airway cells, primary screen, cytotoxicity control for CF NF-kB inhibitor project, cell-based, uHTS, fluorescence assay plates; KKLEB CF airway cells viability, ATPlite luminescence, overnight; stronger effect = lower value; cells stimulated with P. aeruginosa culture filtrate; activity change (cytotoxicity), % at 5 µM; 360,000 tested, 0.36% active;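 active = corrected activity change at or below -50% at 5 µM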
HIF-2a inh = HIF-2a reporter inhibitors, primary screen, luminescence, 786-0 RCC cells; 786-0 RCC cells HIF-2a reporter, luciferase luminescence, overnight; inhibition, % at 18.8 µM; 360,000 tested, 0.72% active; AID 624352, 2012;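 active = inhibition of the luminescence signal of 40% or more relative to plate controls, in a single-dose primary screen at 18.75 µM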
PPC-1 tox = cytotoxicity in PPC-1 cells, confirmation, cytotoxicity control for TRAIL apoptosis potentiator project, cell-based, ATP content luminescence; shares compounds with PPC-1+TRAIL kill; PPC-1 viability, ATPlite luminescence, overnight; cytotoxicity, % at 5 µM; 1,200 tested, 50% active; AID 1447, 2008;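 active = reconfirmed compounds whose average cytotoxicity reaches 50% or more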;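 also: 0% = DMSO-treated cells and 100% = wells holding medium but no cells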
* hit, by the source's call; x = not tested or not shown. In the library only some 2.2% were active in any assay of this set; here they are far more common.

SMILES | CF NFkB inh | PPC-1+TRAIL kill | hiPSC survival | C8 TRAIL sens | KKLEB tox | HIF-2a inh | PPC-1 tox
CC1(C)CCC(=NNC(N)=S)CC1 | -12.9 | x | 6.0 | -0.8 | 7.2 | -2.6 | x
CCN1C(=O)[C@H]2[C@@H](c3ccc(C(F)(F)F)cc3)N[C@]3(CCCN(Cc4ccc(F)cc4)C3=O)[C@H]2C1=O | -12.9 | x | 4.9 | 4.2 | -6.1 | 5.2 | x
Cn1c(NNC(=O)C2CCCCC2)cc(=O)n(C)c1=O | -6.8 | -9.8 | -0.5 | -4.4 | 16.3 | 21.9 | x
CCOC(=O)c1sc(NC(=O)CSc2nc(-c3ccco3)cc(C(F)(F)F)n2)c(C(=O)OCC)c1C | 9.6 | x | -0.2 | -1.9 | -10.6 | 10.1 | x
CCOC(=O)c1sc(NC(=O)c2cccs2)cc1C | -10.7 | 59.9* | -3.7 | 48.9 | -4.9 | -341.0 | 59.8*
COc1ccc(NC(=O)CCl)cn1 | x | 13.9 | x | x | x | x | x
Fc1ccccc1/C=N/Nc1nc(-c2ccccn2)nc2ccccc12 | x | 61.1* | x | x | x | x | 45.6
Cc1ccc(-c2nc(CSCC(=O)N3CCCC3)c(C)o2)cc1 | -0.4 | 30.6 | 3.7 | -10.7 | 14.1 | -38.3 | x
CCc1c(C)sc(NC(=O)c2cc(CC(C)C)on2)c1C#N | -1.4 | 1.5 | 0.5 | -3.5 | 3.3 | -79.6 | -1.2
COc1ccc([N+](=O)[O-])cc1NCC(=O)Nc1cccc(S(=O)(=O)N2CCCC2)c1 | -49.7 | x | -0.4 | -18.8 | 7.5 | -9.2 | x
COc1ccc(CNC(=O)c2c(C)oc3c2C(=O)c2ccccc2C3=O)cc1 | 89.9* | 58.7* | -3.4 | 93.9* | -82.0* | 72.7* | 56.8*
N#CC1=C(N)OC2=C(C(=O)CC(c3ccccc3)C2)C1c1cccnc1 (configuration not stated) | -2.0 | 16.3 | 0.8 | 15.4 | -7.2 | -1.8 | x
O=C(Nc1ccncc1)c1cc(S(=O)(=O)N2CCCCC2)ccc1Cl | 22.7 | x | 5.9 | -3.5 | -27.5 | 24.0 | x
Cc1ccc(C(=O)/C=C/Nc2cccc(O)c2)cc1 | -16.2 | 87.7* | -2.6 | 83.0* | -35.2 | -225.3 | 87.7*
Cc1ccc2c(c1)sc(=NC(=O)c1cccs1)n2C | -34.0 | 88.3* | -0.4 | 91.4* | -65.5* | -6.2 | 84.9*
CCc1ccc(C2C(C(=O)O)c3ccccc3C(=O)N2C)cc1 (configuration not stated) | -0.8 | 16.2 | -0.9 | -0.3 | -12.5 | -6.9 | x
CC1=C(C(=O)N(C)C)C(c2ccc(C)s2)NC(=S)N1 (configuration not stated) | -9.9 | -18.3 | 5.0 | -2.8 | -1.6 | 15.4 | x
O=C(Nc1ccc(O)cc1)/C(=C\C=C\c1ccccc1)NC(=O)c1ccccc1 | 17.9 | 4.9 | -0.4 | -3.2 | -9.3 | -20.3 | x
CCc1ccc(-c2ccc(SCC(=O)Nc3nnc(C)s3)nn2)cc1 | -12.6 | 73.6* | -1.3 | 75.5* | -36.3 | -203.7 | 70.9*
CC(Oc1cc2oc(=O)cc(-c3ccccc3)c2cc1Cl)C(=O)NCC1CCC(C(=O)O)CC1 (configuration not stated) | 12.1 | x | 0.5 | 3.3 | 4.0 | 2.9 | x
COc1cccc(N=c2oc3ccc(OC)cc3cc2-c2nc3ccccc3[nH]2)c1 | -29.8 | 8.6 | -2.8 | 62.9* | -29.0 | -205.9 | 26.5
Cc1cccc(NC(=O)CNC(=O)Cn2cc(C(F)(F)F)cc(Cl)c2=O)c1C | 3.9 | x | -0.2 | -6.7 | 4.5 | 9.5 | x
COc1ccc(-c2ccc(SC)nn2)cc1 | 6.8 | 76.7* | -1.1 | 86.1* | -11.5 | 10.4 | 68.7*
COc1cc(C(=O)NNC(=S)NC(=O)c2ccc(F)cc2)cc(OC)c1OC | 5.6 | 23.9 | 0.6 | 7.4 | 6.6 | 20.3 | x
O=C(Nc1nc2c(s1)CCCC2)c1cccs1 | -2.0 | 51.1* | -1.8 | 62.1* | -6.6 | -158.2 | 52.0*
SMILES | CF NFkB inh | PPC-1+TRAIL kill | hiPSC survival | C8 TRAIL sens | KKLEB tox | HIF-2a inh | PPC-1 tox
CCN(C(=O)c1ccco1)c1nnc(-c2ccc(OC)cc2)s1 | 8.0 | 68.2* | -5.7 | 68.8* | -18.7 | -230.0 | 69.8*
COc1cc2cc(c1Cl)N(C)C(=O)CC(OC(=O)C(C)N(C)C(C)=O)C1(C)OC1C(C)C1CC(O)(NC(=O)O1)C(OC)C=CC=C(C)C2 (configuration not stated) | 49.8 | x | -0.5 | 22.3 | -17.1 | 31.2 | x
COCc1nnc(NC(=O)c2sc3ccccc3c2Cl)s1 | -8.7 | 24.5 | 2.4 | 25.9 | -9.4 | -195.3 | 26.8
Nc1nc(F)nc2c1ncn2[C@@H]1O[C@H](CO)[C@@H](O)[C@@H]1O | -9.1 | 15.9 | 1.3 | 12.4 | 15.2 | 3.2 | x
COc1cc(/C=N/N=C(N)N)ccc1OCc1ccc(Cl)cc1 | 24.8 | 12.4 | -4.2 | 36.3 | -17.4 | -104.1 | x
CC(C)Nc1ncnc2c1cnn2-c1ccccc1 | 21.1 | x | -2.7 | 43.0 | -12.6 | -242.7 | x
Cc1ccccc1NC(=O)CSc1ccc(-c2ccc(-n3cccn3)cc2)nn1 | 18.0 | x | -0.2 | 34.9 | 1.2 | -24.8 | x
CCCCC(=O)N(C)c1c(C)nc2ccc(C(=O)NCc3ccccc3OC)cn12 | -13.6 | x | 1.8 | 3.5 | 4.9 | 11.2 | x
Cc1ccc2nc(-c3ccccn3)oc2c1 | -22.5 | 64.8* | -4.8 | 67.1* | -9.2 | -88.5 | 65.1*
C[C@H](c1ccccc1)N1C[C@@H](COCc2ccccc2)Oc2cc(N3CCC[C@H]3CO)ccc2S1(=O)=O | x | x | -0.6 | -1.1 | x | 7.3 | x
COC(=O)c1ccccc1NC(=O)c1ccccc1OC | 14.4 | 13.2 | -1.0 | -11.4 | -2.3 | -17.8 | x
CC(C)CN(C(=O)Cn1c(Cl)nc2c1c(=O)n(C)c(=O)n2C)C1CCS(=O)(=O)C1 (configuration not stated) | -3.6 | x | -0.4 | -4.6 | -0.9 | 12.0 | x
COCCCNc1cc(C)nc2ccccc12 | -11.5 | 13.6 | -0.5 | -4.4 | 16.5 | 8.9 | x
CCOc1ccc(C(=O)Nc2nc3ccccc3[nH]2)cc1OCC | 2.0 | 8.6 | -0.1 | 2.2 | 12.1 | -193.7 | x
Cc1nnc(NC(=O)c2sc3ccccc3c2Cl)s1 | -14.4 | 81.0* | -3.3 | 86.9* | -18.8 | -90.1 | 81.0*
OCCN1CCN(c2nc(-c3ccccc3)c3cc(Br)ccc3n2)CC1 | 28.7 | x | 0.9 | 6.5 | -15.4 | 2.7 | x
COc1ccc2[nH]c(C(=O)Nc3ccc(C)c(F)c3)cc2c1 | -5.0 | 18.5 | -0.7 | 32.8 | 8.8 | -188.3 | x
O=C(Cc1ccccc1)N/N=C/c1ccc(S(=O)(=O)O)o1 | -3.7 | 2.0 | 0.7 | 13.5 | -0.5 | 15.6 | x
O=C(Nc1ccc(-c2cn3ccsc3n2)cc1)C1CC1 | -2.7 | 61.3* | -4.3 | 68.8* | 2.4 | -200.8 | 64.3*
O=C(Nc1ccccc1)C1=C[C@@H](c2coc3ccccc3c2=O)C[C@@H](OCc2ccc(CO)cc2)O1 | 6.2 | 19.9 | 0.9 | -2.4 | -4.8 | 17.7 | x
